Active and inactive are the calls of the source. Rule for the calls: active = hit-call score of the fitted dose curve at least 0.9, where 1 is the maximum; inactive = score below 0.9.

The test is described as follows: BSK_SAg_Proliferation: Cell Proliferation Assessment in the BioMAP Diversity Plus: SAg Assay (AID 2283095). The following applies: primary human HUVEC with PBMC. On the procedure:
BSK_SAg is a cell-based, multiplexed-readout assay that uses umbilical vein endothelium and peripheral blood mononuclear cells, a human vascular primary cell co-culture, with measurements taken at 24 hours after chemical dosing in a 96-well plate.BSK_SAg_Proliferation is an assay component in the BSK_SAg assay. It measures protein content, a form of viability reporter, as detected with absorbance signals by Sulforhodamine staining technology. Data from the assay component BSK_SAg_Proliferation was analyzed into 1 assay endpoint. This assay endpoint, BSK_SAg_Proliferation, was analyzed with bidirectional fitting relative to DMSO as the negative control and baseline of activity. Using a type of viability reporter, measures of total protein for gain or loss-of-signal activity can be used to understand the viability at the cellular-level. Furthermore, this assay endpoint can be referred to as a secondary readout, because this assay has produced multiple assay endpoints where this one serves a viability function. To generalize the intended target to other relatable targets, this assay endpoint is annotated to the cell cycle intended target family, where the subfamily is proliferation.
The levels of cell surface (or secreted, indicated by the prefix "s") biomarker endpoints were measured by ELISA. Overt cytotoxicity to cells in confluent adherent cultures (all systems other than the BT system) was assessed by measuring total protein levels using sulforhodamine B (SRB) staining in parallel cultures at the time of biomarker measurements, indicated as SRB endpoints. For proliferation assays for adherent cell types, individual cell types are cultured at sub-confluence and relative cell numbers quantified by SRB staining at time points optimized for each system (48 h: 3C and CASM3C systems; 72 h: BT and HDF3CGF systems; 96 h: SAg system). SRB was performed by staining cells with 0.1% SRB after fixation with 10% TCA and reading wells at 560 nm.Viability and proliferation of PBMC (T cells) was quantified by Alamar Blue reduction for the SAg and BT systems. For PBMC viability (referred to as PBMC Cytotoxicity within the assay endpoint names), cells were plated (75,000/well in a 96-well plate) and then chemical samples added for 1 h before addition of activators, SEB and TSST-1 (20 ng/mL final concentration each). Cells were incubated for 90 h. Then, Alamar Blue (20 uL/well) (Invitrogen, Cat DAL1100) was added for 6 h, and the plates were read with a fluorescence microplate reader at 546/580 nm (excitation/emission). For PBMC proliferation, cells were plated and activated as above but incubated for only 16 h prior to addition of Alamar Blue. Plates were read after 6 h.
As to `CCCCC(CC)COC(=O)CCCCCCCCC(=O)OCC(CC)CCCC` (stereo not given), the outcome was inactive.
Still for that read-out and setting: the result for `CC(O)CN(CCN(CC(C)O)CC(C)O)CC(C)O` (stereo not given) reads “inactive”.
Same read-out and setting: next, `Cn1c(=O)c2c(ncn2C)n(C)c1=O`: “inactive”; `O=C(O)c1cc(N=Nc2ccc(S(=O)(=O)Nc3ccccn3)cc2)ccc1O`: “inactive”.
For `CC(C)CCCCCCCOC(=O)CCCCC(=O)OCCCCCCCC(C)C`, the result was inactive.
On the same count and under the same terms, the result for `COC(=O)CC(=O)OC` reads “inactive”; that for `CCNc1ccccc1`, “inactive”; that for `O=C1CCCCCN1`, “inactive”.
Same read-out and setting: the result for `COc1cccc(-c2ccc(/C=C\CN3CCCCCC3)cc2Cl)c1` reads “inactive”; that for `O=C(O)CCN(C1(C(=O)NO)CCCC1)S(=O)(=O)c1ccc(Oc2ccc(F)cc2)cc1`, “inactive”; that for `CCOCCO`, “inactive”.
Still for that read-out and setting: the result for `CC(C)CCO` reads “inactive”.
For the compound `Cc1ccc(O)cc1`, the outcome was inactive.
As for `CCc1cc(SCc2sc(-c3ccc(C(F)(F)F)cc3)nc2CN2CCN(c3ccc(OC)cc3)CC2)ccc1OCC(=O)O`, the AC50 was 9.97 µM (active).
Take `CCOCCOCCOCCO`: the outcome was inactive.
Still for that read-out and setting: next, `Nc1nc2ncc(CNc3ccc(C(=O)N[C@@H](CCC(=O)O)C(=O)O)cc3)nc2c(=O)[nH]1`: “inactive”; `CCn1nc(Cc2ccccc2)cc1C1CCN(C[C@H]2C[C@H](N(C)[C@@H](C(=O)O)C(C)C)C[C@@H]2c2cccc(F)c2)CC1`: “inactive”.
Take `CN(C)c1ccc(Cc2ccc(N(C)C)cc2)cc1`: the AC50 was 30.9 µM (active).
Same read-out and setting: next, `Cc1ccc(N)cc1O`: 8.98 µM (active).
As for `CC(C)CCCCCCOC(=O)c1ccc(C(=O)OCCCCCCC(C)C)c(C(=O)OCCCCCCC(C)C)c1`, the outcome was inactive.
Still for that read-out and setting: the result for `CCCN(C1CCN(C(=O)C2CCNCC2)CC1)[C@@H]1CCc2ccc(OC)cc2C1` reads “inactive”; that for `CCCCC(CC)COC(=O)c1ccc(C(=O)OCC(CC)CCCC)cc1` (stereo not given), “inactive”.
Turning to `O=C(CCCCCCCCc1cccnc1)N1CCC(C=C(c2ccccc2)c2ccccc2)CC1`, the AC50 was 6.21 µM (active).
Same read-out and setting: next, `O=P(OC(CCl)CCl)(OC(CCl)CCl)OC(CCl)CCl`: 25.3 µM (active).
As for `O=C(NS(=O)(=O)/C=C/c1ccccc1)c1ccc(F)cc1Cl`, the AC50 was 8.5 µM (active).
The same measure, in the same setting: the result for `CC(=O)c1ccc2c(c1)[C@H](NC(=O)c1ccc(F)cc1)[C@@H](O)C(C)(C)O2` reads 4.31 µM (active); that for `On1ccccc1=S`, 6.94 µM (active).
In the case of `CC(C)=CCC/C(C)=C/CO`, the result was inactive.
Same read-out and setting: next, `O=c1[nH]c2ccc(S(=O)CCN3CCC(Cc4ccc(F)cc4)CC3)cc2o1` (stereo not given): “inactive”.
The same measure, in the same setting: the result for `COc1ccc(-n2nc(C(F)F)cc2-c2ccc(S(C)=O)cc2)cc1` (stereo not given) reads “inactive”.
Take `C1N2CN3CN1CN(C2)C3`: the result was inactive.
For `COc1ccc(/C=C/S(=O)(=O)NC(=O)c2ccc(C)cc2Cl)cc1`, the AC50 was 6.54 µM (active).
As for `O=c1n(CC2CO2)c(=O)n(CC2CO2)c(=O)n1CC1CO1` (stereo not given), the AC50 is 10.6 µM (active).
Consider `CCN(C(=O)c1cc(C)cc(OC[C@H](C)Nc2ccncc2)c1)C(C)C`, for which the result was inactive.
With `CNS(=O)(=O)c1cc(C(=O)N2CCC(CCN3C4CCC3CC(n3c(C)nc5ccccc53)C4)(c3cccc(F)c3)CC2)c(Cl)cc1F` (stereo not given), the AC50 was 10.4 µM (active).
Consider `NC(=O)NO`, for which the result was inactive.
Same read-out and setting: next, `Cn1c(=O)cc(Oc2ccc(F)cc2F)c2cnc(NCC(C)(C)O)nc21`: “inactive”.
On the same count and under the same terms, next, `Cc1ccc(C)c(O)c1`: “inactive”.
For `CN(C)c1ccc(N=NS(=O)(=O)O)cc1`, the AC50 was 19 µM (active).
On the same count and under the same terms, next, `CCOc1cccc(-n2cc(C(=O)N3CCN(c4cc(C(=O)O)c5ccccc5c4)CC3)nc2-c2ccc(C)cc2)c1`: 24.6 µM (active).
